Among all 48,000 compounds or so, about 13,000 (27%) showed an effect of 50% or more. The list shows a part of the results.
System: Wolbachia pipientis
Test: Anti-Wolbachia Cell-Based Screen
Type: functional
Parameters: scale not given: in the data most compounds retested in dose-response had high values
Details: 5 µM

| Structure (SMILES) | Percent Effect [%] |
| --- | --- |
| CCC(Nc1nc(C)nc2onc(C)c12)c1nc(C)c(C)s1 (centres undefined) | 99.23 |
| Cc1cc(NC(=O)N2CCN(c3nc(C)c(C)s3)CC2)no1 | -7.587 |
| CCN1CCn2c(C)cnc2C12CCN(C(=O)c1ccco1)CC2.O=C(O)C(F)(F)F.O=C(O)C(F)(F)F | 97.51 |
| O=C(C1CC1)N1CCC(Oc2ccccc2Cl)CC1 | -14.42 |
| CCn1nc(C)c2nc(C(C)C)nc(N3CCCCC3)c21 | -10.35 |
| O=C(C1CCOC1)N1CCC(Cn2cc(-c3ccsc3)nn2)CC1 (centres undefined) | -11.04 |
| CCS(=O)(=O)CCNC(=O)c1ccc(-c2ccc(C)cc2)cc1F | -13.74 |
| CSCc1noc(C2CCC(=O)N(CCCN3CCCC3=O)C2)n1 (centres undefined) | -15.49 |
| CSCc1nc(CNC(=O)c2cnn(C(C)C)c2)cs1 | -8.764 |
| CS(=O)(=O)N1C[C@@H]2CC[C@H](C1)N(C(=O)CCn1cnc3ccccc31)C2 | 6.293 |
| CC(C)C(Sc1nnnn1C1CC1)C(=O)NCc1cccnc1 (centres undefined) | 0.8079 |
| O=C(O)C(=O)O.c1csc(CN2CC(c3nc(-c4cnccn4)no3)C2)c1 | 14.88 |
| CCOc1cccc2c1OCC(C(=O)NS(=O)(=O)c1ccc(Br)s1)=C2 | 97 |
| Cc1ccc(N2CCCC(NCc3cscn3)C2)nn1 (centres undefined) | -5.01 |
| CSCCC(C)NC(=O)CCN1C(=O)CCc2cc(F)ccc21 (centres undefined) | 2.729 |
| CCC(=O)Nc1ccc(C(C)NC(=O)COC)cc1 (centres undefined) | 92.17 |
| Cc1nnc(CN2CCCC2c2ccc(Cl)c(Cl)c2)o1 (centres undefined) | -0.8555 |
| CCN1CCN(C(=O)Cn2nc(C(F)(F)F)c(Br)c2C2CC2)CC1 | 81.51 |
| Cc1ccc(OCCN(C)Cc2nccn2C)c(C)c1 | 1.849 |
| N#Cc1ncn(CCC(=O)Nc2ccccc2F)n1 | 141.3 |
| CC1COCCN1C(=O)NCCCn1ccnc1 (centres undefined) | -6.702 |
| CN(C)CCNc1c(-c2ccccc2)c(=O)c1=O | 102.6 |

| Structure (SMILES) | Percent Effect [%] |
| --- | --- |
| Cc1cccc(C(=O)N2CCSCC2)c1NC(=O)c1ccsc1 | 1.507 |
| c1cc(CCNc2ncc(-c3cnccn3)c(C3CC3)n2)ccn1 | 137.3 |
| O=C(Cc1csc(N2CCNC2=O)n1)NC1(c2ccccc2)CCC1 | 3.065 |
| CNCc1cn(CC2CCN(Cc3cccs3)CC2)nn1 | 1.439 |
| CN(C)Cc1cc(=O)n2c(n1)CN(C(=O)Cc1ccsc1)CCC2.O=C(O)C(F)(F)F | -8.762 |
| O=C(O)C1CCN(c2nc3c(-c4ccccc4F)csc3c(=O)[nH]2)CC1 | -3.996 |
| CN(Cc1ccc(C2CC(=O)Nc3n[nH]cc32)o1)S(C)(=O)=O (centres undefined) | 5.804 |
| CC(O)C1CCN(c2cc(Cl)ccc2C#N)CC1 (centres undefined) | -3.342 |
| Cc1nc(N2CC[C@@H](NC(=O)c3cnccn3)[C@H](O)C2)c2ccsc2n1 | 4.294 |
| CC(=O)NCCCSC1CCN(c2ccccc2F)C1=O (centres undefined) | -10.73 |
| CCc1nc(CN(C)C2CCN(CCOc3ccccc3)C2)no1 (centres undefined) | 109.8 |
| O=c1[nH]c(-c2ccc(F)c(F)c2)nc2c1CCNC2 | -21.65 |
| O=C(NCC1(O)CCC1)c1c(O)cc(Cl)cc1Cl | 97.98 |
| CCCN(Cc1ccc(OC)nc1)Cc1ccccc1OC | 7.541 |
| O=C1Nc2ccccc2CN(CC2CC2)C12CCNC2 (centres undefined) | 99.74 |
| Cc1cc(N2CCCC(O)CC2)n2nc(C)c(C)c2n1 (centres undefined) | -2.095 |
| O=C(Cc1cccs1)NCC1Cn2nnc(-c3ccoc3)c2CO1 (centres undefined) | 6.925 |
| Cc1ccc(C#N)c(N2CCC3(CCC(=O)N(CC(N)=O)C3)CC2)n1 | -13.92 |
| NC(=O)c1cc(-n2cc(-c3cccc(C(=O)O)c3)cn2)cs1 | -1.419 |
| CC(C)Cc1nc(CS(=O)(=O)C(C)C(=O)N2CCOCC2)no1 (centres undefined) | 1.312 |
| Cc1cc2n(n1)CC(CNCCc1cnn(C)c1)CN2 (centres undefined) | -15.02 |
| CS(=O)(=O)NC[C@H]1OC[C@H]2CN(CCc3ccccc3)CC[C@H]21.O=C(O)C(F)(F)F | 87.13 |

| Structure (SMILES) | Percent Effect [%] |
| --- | --- |
| O=C1CC2(CCCCN2C(=O)c2cccs2)CN1CC1CC1 (centres undefined) | 78.16 |
| COCCN1C[C@@H](C)[C@@]2(COCCN(C(=O)c3ccoc3)C2)C1 | 1.711 |
| CCc1c(C)nn(CC(=O)NC(C)c2n[nH]c(C)n2)c1C (centres undefined) | 2.562 |
| CC(C)n1nc(Cn2cccn2)c2c1CN(CC1CCOC1)C2.O=C(O)C(F)(F)F (centres undefined) | -1.747 |
| O=C(NCc1ccccn1)NCC(c1ccco1)N1CCCCC1 (centres undefined) | 12.69 |
| CN(C)C[C@H]1C[C@@H]2CN(C(=O)c3ccco3)C[C@@H]2O1 | -6.391 |
| Cc1cnc(C(=O)N2CCc3ncnc(-c4cnn(C)c4)c3CC2)cn1 | 103.6 |
| Cc1cccc(C(C)CNC(=O)N2CCOCC3(CCOCC3)C2)c1 (centres undefined) | -15.26 |
| CN(C)CCNC(=O)c1ccc2c(-c3nccs3)noc2c1 | -16.02 |
| CN(CC(N)=O)C(=O)c1cn(-c2ccc(Br)cc2)cn1 | 8.695 |
| Cc1csc(CN(C)C2CCN(c3sccc3C#N)C2=O)n1 (centres undefined) | 9.47 |
| Cc1ccc(C(=O)N(C)Cc2csc(Br)c2)c(=O)[nH]1 | 125.8 |
| CC(CCNC(=O)NCCc1ccc(S(N)(=O)=O)cc1)c1ccccc1 (centres undefined) | 2.961 |
| Cc1cnn(CC2CCCCN2C(=O)c2nccnc2N)c1 (centres undefined) | 123.3 |
| Cn1ccnc1CN1CCCN(C(=O)c2ccc3c(c2)COC3)CC1 | -4.984 |
| COCCN1C(=O)C2(CCC(C(=O)Nc3ccccn3)CC2)N=C1C (centres undefined) | 12.9 |
| Cc1cccc(CNC(=O)Nc2ccc3c(c2)CCCC(=O)N3)c1 | -8.181 |
| O=C(COCc1ccccc1)Nc1ccccn1 | -24.26 |
| COc1cccc2c1N(CC(=O)Nc1ccc(Br)cn1)CCC2 | -18.77 |
| CN(Cc1cc(Cl)c2c(c1)OCO2)Cc1cscn1 | 1.61 |

From ChEMBL document CHEMBL3988442, “University of Dundee, Small-Polar-MMV Screening Library” (2021)
